The text below walks through data of PubChem BioAssay (Tox21).

The nature of assay [1]: qHTS assay to identify small molecule antagonists of the estrogen related receptor (ERR) signaling pathway - cell viability counter screen (AID 1224818). Note: series mostly up to about 46 µM. In short, it runs like this: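 Fluorescence from CellTiter-Fluor, read 30 min after reagent addition at 37 C, measured viability of ERR cells exposed to compounds for 17.5 h. Cells had settled 6 h before dosing.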
Assay [2] in a line: qHTS assay to identify small molecule agonists of the estrogen related receptor (ERR) signaling pathway (AID 1224820). In short, it runs like this:
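After 6 h plating (2,000 cells/well) and 18 h compound treatment at 37 C, ERR cells were lysed with One-Glo and luminescence read after 30 min at room temperature.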
(In qHTS, concentration-response curves come from the screen itself.)

Assay [3] is described as follows: qHTS assay to identify small molecule antagonists of the estrogen related receptor signaling pathway with the pleiotropic PPARgamma coactivator (PGC) cell viability counter screen (AID 1224822; note: series mostly up to about 46 µM). In short, it runs like this: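 Fluorescence read-out of CellTiter-Fluor after 30 min at 37 C; PGC/ERR cells, 2,000 per well, had been exposed to DMSO-dissolved compounds for 17.5 h following a 6 h pre-incubation.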

Assay [4] in a line: qHTS assay to identify small molecule agonists of the estrogen related receptor signaling pathway with the pleiotropic PPARgamma coactivator (PGC) (AID 1224823). In outline: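 Luminescence from One-Glo reagent (30 min, room temperature) was read after 18 h compound treatment at 37 C of PGC/ERR cells plated 6 h beforehand; compounds delivered in DMSO by pin tool.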
Assay [5] is described as follows: qHTS assay to identify small molecule antagonists of the estrogen related receptor (ERR) signaling pathway (AID 1224819; note: potency is the fitted concentration of half-maximal effect; nearly all actives have a fitted effect of over 50% in size). In short, it runs like this:
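Luminescence readout (One-Glo, 30 min, RT) of ERR cell line after 18 h compound exposure at 37 C; cells seeded 2,000/well, pre-incubated 6 h, compounds pinned from DMSO stocks.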

Assay [6] deals with estrogen-related receptor alpha (ERRalpha) with PGC-1alpha coactivator, human. Nature of the assay: qHTS assay to identify small molecule antagonists of the estrogen related receptor signaling pathway with the pleiotropic PPARgamma coactivator (PGC) (AID 1224821; calls by dose curve;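 note: series mostly up to about 46 µM; lower luminescence signal means antagonism of PGC/ERR signalling; nearly all actives have a fitted effect of over 50% in size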). In short, it runs like this:
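Luminescence from One-Glo luciferase reagent (30 min, room temperature) measured after 18 h compound treatment at 37 °C. Cells carry the PGC/ERR reporter and were seeded 6 h prior to dosing.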

Inconclusive results are not listed. Calls of active or inactive are those of the source. Unless noted, calls come from the whole dose curve; as a rule, active = well fitted curve in the direction sought with a large enough effect in the repeat runs; inconclusive = weak or mixed curves; inactive = no such curve, though single readings can be large; an effect the other way counts as inactive or inconclusive.

`Cc1nccc2c1[nH]c1ccccc12`: the Potency result in assay [1], in assay [2], in assay [3] and in assay [4] was “inactive” in each case.

With `C[C@]12Cc3cn4c(nc3C=C1CCC1C2CC[C@@]2(C)[C@H]1CC[C@@]2(O)C#N)nc1ccccc14` (stereo not given in full), the Potency result in assay [1], in assay [2] and in assay [4] was “inactive” in each case. For the same compound, in assay [5], the Potency was 10.6 µM (active).

As to `Oc1ccc2c3c1O[C@H]1c4oc5ccccc5c4C[C@@]4(O)C(C2)N(CC2CC2)CCC314` (stereo not given in full), the Potency result in assay [1], in assay [2], in assay [6], in assay [3] and in assay [4] was “inactive” each time.

Turning to `[Cl-].[Cl][Pt].[NH2-].[NH2-].c1ccncc1`, the Potency entry in assay [1] and in assay [3] was “inactive” in each case.
